Shown is part of a subset that was picked to be rich in hits.
ST2 IL33 inh – inhibitors of human ST2 (IL1RL1) binding to IL-33; Q01638; AlphaLISA ST2-Fc/biotin-IL-33 interaction, 1 h; inhibition, % for hits at 17 µM; actives 2.3% (n = 78,000); AID 1259354; in the data active means inhibition above about 30%
Target sequence (Q01638 whole entry, looked up): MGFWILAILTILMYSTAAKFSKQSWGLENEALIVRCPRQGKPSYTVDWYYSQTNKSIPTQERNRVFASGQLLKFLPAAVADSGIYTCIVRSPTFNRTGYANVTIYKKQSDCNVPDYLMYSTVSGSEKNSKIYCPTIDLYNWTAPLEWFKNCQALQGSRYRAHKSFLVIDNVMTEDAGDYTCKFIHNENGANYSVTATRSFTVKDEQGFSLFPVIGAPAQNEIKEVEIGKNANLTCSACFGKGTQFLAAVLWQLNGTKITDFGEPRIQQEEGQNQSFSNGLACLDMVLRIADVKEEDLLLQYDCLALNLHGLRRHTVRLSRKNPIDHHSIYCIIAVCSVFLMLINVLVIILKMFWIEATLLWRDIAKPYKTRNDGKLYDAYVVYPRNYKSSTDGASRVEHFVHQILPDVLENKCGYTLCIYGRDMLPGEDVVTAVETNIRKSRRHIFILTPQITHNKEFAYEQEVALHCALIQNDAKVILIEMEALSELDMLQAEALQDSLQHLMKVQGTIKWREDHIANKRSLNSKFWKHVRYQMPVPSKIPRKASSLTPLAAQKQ
Large screens that a line does not name were inactive; ! = not confirmed by another sample.

Cc1nc(NCC2CC(=O)N(C(C)C)C2)c2cnn(C)c2n1 (stereo not drawn)	none
O=C(c1ccccc1O)N1N=C(c2ccc(Cl)cc2)CC1(O)C(F)(F)F (stereo not drawn)	none
O=C(COc1ccccc1)N1C[C@@H]2C[C@H](C1)c1c(NS(=O)(=O)c3cccs3)ccc(=O)n1C2	none
COc1ccc(OCC(=O)O)cc1	none
Cc1nc2ncccn2c1-c1csc(Nc2cccc([N+](=O)[O-])c2)n1	ST2 IL33 inh 37%
COc1ccc(-c2cc(C(F)(F)F)nc(NCc3cccs3)n2)cc1	none
CCN1C(=O)N(CCCc2cccnc2)C(=O)C12CCN(Cc1ccccc1-c1ccco1)CC2	none
CC(C)Cc1ccc(C(C)C(=O)NC(C)C)cc1 (stereo not drawn)	none
Cc1cccc(CC(=O)Nc2cnn(-c3cccc(C(=O)N4CCN(c5cnccn5)CC4)c3)c2)c1	none
c1cnc2nc([C@H]3CCN(C4CCOCC4)C3)[nH]c2c1	none
CCN(CC)c1ccc(C=NS(=O)(=O)c2ccc(C)cc2)cc1	none
CSCC(=O)N[C@H]1CCN2C(=O)N(c3ccc(C(C)C)cc3)C(=O)[C@@H]2C1	ST2 IL33 inh 52.0%
COc1ccc(CN2C(=S)N(CC3CCCCC3)[C@H]3[C@@H]2[C@H]2OC(=O)[C@@H]3C[C@H]2O)cc1	none
N#Cc1c(N=CN2CCCCC2)sc2c1CCCCC2	ST2 IL33 inh 35%
CC(Nc1cc(N2CCN(S(=O)(=O)N(C)C)CC2)ccc1[N+](=O)[O-])c1ccccc1 (stereo not drawn)	ST2 IL33 inh 30%
O=C(CCN1C(=O)c2ccccc2C1=O)Nc1ccc(-c2ccccc2)cc1	none
CCN(CC)c1ccc(/C=C2\N=C(SC)SC2=O)cc1	ST2 IL33 inh 63.0%
Cc1cccn2c(=O)c3cc(C(=O)Nc4ccc(F)c(Cl)c4)sc3nc12	none
CCn1cnc2cc(NCc3ccccc3OC)ccc21	none
COCc1nc(CN2CCC(O)(c3ccc(C)cn3)CC2)no1	none
COc1ccc(Nc2nc(Nc3ccc(OC)cc3)c([N+](=O)[O-])cc2[N+](=O)[O-])cc1	none
CCn1cc(CNC(=O)[C@H]2C[C@@](C)(C(=O)OC)N(C)[C@H]2c2ccccc2C)cn1	none
COc1ccccc1Nc1nc(-c2ccc([N+](=O)[O-])cc2)nc2ccccc12	none
Cc1ccc(N(CC(=O)Nc2ccc(Cl)cc2)S(C)(=O)=O)c(C)c1	none
Cc1cc(Nc2ccccc2)nc(Nc2ccc(NC(=O)c3ccccc3)cc2)n1	ST2 IL33 inh 32%
CC(=O)Nc1ccc(Nc2nc(C)cc(Nc3ccccc3)n2)cc1	none
O=c1[nH]nc(Cc2ccccc2)c2ccccc12	none
CCN(CC)c1ccc(C2C3=C(CC(C)(C)CC3=O)Nc3nc(SC)[nH]c(=O)c32)cc1 (stereo not drawn)	none
CN(C)S(=O)(=O)N1CCc2c(nc(-c3ccncc3)[nH]c2=O)C1	none
Cc1ccc(/C=C2\N=C(c3ccccc3C)OC2=O)o1	ST2 IL33 inh 65%
O=C1OC(c2ccc3c(c2)OCO3)=N/C1=C\c1ccccc1Br	none
COc1cccc(OCc2nc(C(=O)N(C)C(C)c3nccs3)co2)c1 (stereo not drawn)	none
Cc1ccc(NC(=O)Nc2ccccc2Sc2cc(C)nc3ncnn23)c(Cl)c1	none
COc1ccc(-c2csc(/C(C#N)=C\c3ccc(F)cc3)n2)cc1OC	none
Cc1cc(Nc2ccccc2)nc(Nc2ccc(NC(=O)c3ccccc3Cl)cc2)n1	none
Cc1nc2ccccc2c2c1C(=O)N(c1ccccc1)C2=O	none
N=c1c2c(-c3ccccc3)c(-c3ccccc3)n(Cc3ccco3)c2ncn1Cc1ccco1	ST2 IL33 inh 31%
Cc1csc(=Nc2ccccc2)n1-c1ccccc1	ST2 IL33 inh 32%
Cc1ccc(S(=O)(=O)N2CCN(S(C)(=O)=O)C2c2ccccc2)cc1 (stereo not drawn)	none
CC(=O)c1ccccc1-c1ccc2ccccc2n1	none
Cc1ncsc1C(=O)NC1CC(=O)N(Cc2ccccc2Cl)C1 (stereo not drawn)	none
CC1(C)CC(=O)C2=C(C1)Nc1sc(C#N)c(N)c1C2c1ccccc1 (stereo not drawn)	ST2 IL33 inh 33%
CC(C)CCNC(=O)c1ccccc1I	none
CCOc1ccc(N2CC(NC(=O)Cc3cccs3)CC2=O)cc1 (stereo not drawn)	none
CC1CCN(S(=O)(=O)c2ccc3c(c2)N(CC(=O)NCc2cccs2)C(=O)CS3)CC1	none
O=C(Cn1cnc2c(cnn2-c2ccccc2)c1=O)Nc1ccc(F)cc1F	none
Cc1c(N=Cc2cc([N+](=O)[O-])ccc2N2CCCCC2)c(=O)n(-c2ccccc2)n1C	ST2 IL33 inh 44.0%
CS(=O)(=O)N1CCCC(C(=O)NC2CCCCC2)C1 (stereo not drawn)	none
COc1ccc(/C=C(\C)c2nc(C)c(-c3ccccc3)c(=O)[nH]2)cc1	none
COc1cc2c(C(=O)Nc3ccc4c(c3)OCCO4)cn(CC(C)C)c(=O)c2cc1OC	none
Cn1c(=O)c2c(-c3ccccc3)n3ncccc3c2n(C)c1=O	none
CCNc1ccc(N)c(C)c1C	ST2 IL33 inh 79.0%
C=CCn1c(SCC(=O)NCCCO)nc2sc3c(c2c1=O)CCCC3	none
Cc1cc(C)c(S(=O)(=O)N=C2C=C(Br)C(=O)c3ccccc32)cc1C	ST2 IL33 inh 35.0%
Cc1cccc(CSC2=NCCN2C(=O)c2ccccc2F)c1	none
CSc1cccc(NC(=O)CN2N=NC3C(=O)N(c4ccc(Cl)cc4)C(=O)C32)c1 (stereo not drawn)	none
Cc1cccc(N=Cc2cc3c(cc2[N+](=O)[O-])OCO3)c1	ST2 IL33 inh 33%
CC(=O)N1CCC(N[C@H]2CC(C)(C)[C@@H]3C[C@@](C)(O)CC[C@]23CCC(=O)N2CCOCC2)CC1	none
CCCOc1ccc(C(=O)Nc2cc(Cl)ccc2Cl)cc1	none
Cc1cccc(NC(=O)c2ccccc2Cl)c1	none
Cc1cc(Br)cc2c1N(C)C(=O)C2=O	none
CCCCNC(=O)c1cc(=O)[nH]c2ccc(S(=O)(=O)N3CCCC3)cc12	none
Cc1c(C(C)NC2CCN(Cc3ccccn3)CC2)cnn1-c1ccc(F)cc1F (stereo not drawn)	none
Cc1ccc(C2C=C(c3ccc(Cl)cc3)Nc3nc(N4C(=O)CCC4=O)nn32)cc1 (stereo not drawn)	none
Cc1c(O)ccc2c(=O)c(-c3ccccc3)coc12	none
Oc1ccccc1-c1nnc2n1N=C(c1ccc(Cl)cc1)CS2	none
COc1ccccc1N1CCN(Cc2cc([N+](=O)[O-])c(O)c3ncccc23)CC1	ST2 IL33 inh 34.0%
CCOC(=O)C1=C(C)NC2=C(C(=O)c3ccccc32)C1c1ccc(C)cc1 (stereo not drawn)	none
CCC1=C(c2ccc(OC)cc2)S(=O)(=O)N(CC(=O)NCc2cccc(Cl)c2)C1=O	none
Cc1ccc(NC(=O)CN2CCCN(Cc3ccccc3)S2(=O)=O)cc1F	none
COc1ccc(-n2c(O)c(C=Nc3ccc(OC)c(OC)c3)c3ccccc3c2=O)cc1	none
Cc1ccc(CN2C[C@H](O)C[C@H]2c2nc(-c3cccc([N+](=O)[O-])c3)no2)cc1	none
Cc1ccc(Oc2ncccc2CNC(=O)c2cc(C3CC3)[nH]n2)cn1	none
C[C@@H]1O[C@@H](OC[C@H]2O[C@@H](c3c(O)cc4c(c3O)C(=O)C[C@@H](c3ccc(O)cc3)O4)[C@H](O)[C@@H](O)[C@@H]2O)[C@H](O)[C@H](O)[C@H]1O	none
COc1ccc(-n2nnnc2C2(Nc3cccc(Cl)c3)CCCCC2)cc1	none
COc1ccc(-c2c3c(=O)n(C)c(=O)n(C)c3c3c(-c4ccccc4)cc(C)nn23)cc1	ST2 IL33 inh 31%
Cc1ccc(Nc2cc(C)nc(N3CCN(S(=O)(=O)c4ccc(C)cc4)CC3)n2)cc1	none
O=C(O)c1ccc2c(c1)N(Cc1ccc(F)cc1)C(=O)CS2	none
COc1cccc2sc(=NC(=O)c3c(F)cccc3F)n(C)c12	none
Cc1ccc2[nH]c(CN3CCOC(C(F)(F)F)C3)nc2c1C (stereo not drawn)	none
CSc1c(CC(=O)Nc2ccc(C)cc2)n(C)c2ccccc12	none
COc1ccc2nc3oc(C(=O)Nc4cc(OC)c(OC)c(OC)c4)cc3cc2c1	none
COc1cc(OC)cc(N2C(=O)[C@@H]3C[C@@H](NC(=O)c4cccn4C)CCN3C2=O)c1	none
COc1cc(-c2ncnn2-c2ccc(F)c([N+](=O)[O-])c2)ccc1OCc1ccccc1	none
COc1ccc(NC(=O)c2oc3ccccc3c2NC(=O)C2CCCCC2)cc1	none
